What follows are targets tested with C#CCNC(=O)CCSSCCC(=O)NCCc1ccc(C=O)c(C=O)c1 (assay: lysine labeling ratio R10:1 (500 µM / 50 µM probe), SILAC-ABPP in living cells; higher = lower intrinsic lysine reactivity toward the probe, active = 2 or less). Details: HeLa; probe concentrations 500 vs 50 µM.
Method in brief: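 SILAC light and heavy living HeLa cells in PBS at room temperature were labelled with 50 µM or 500 µM of an alkyne-tagged, disulfide-linked lysine probe, with forward and reverse label swaps. Mixed lysates were clicked to biotin-azide, trypsin-digested, captured on neutravidin, DTT-released, alkylated and analysed by LC-MS/MS on a TIMS-TOF Pro. R is the filtered median high-probe/low-probe MS1 peptide ratio per lysine, then the median across forward and reverse replicates. Ratios are capped at 20.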

Sequence of UniProt Q9Y6N7 (Q9Y6N7 whole entry): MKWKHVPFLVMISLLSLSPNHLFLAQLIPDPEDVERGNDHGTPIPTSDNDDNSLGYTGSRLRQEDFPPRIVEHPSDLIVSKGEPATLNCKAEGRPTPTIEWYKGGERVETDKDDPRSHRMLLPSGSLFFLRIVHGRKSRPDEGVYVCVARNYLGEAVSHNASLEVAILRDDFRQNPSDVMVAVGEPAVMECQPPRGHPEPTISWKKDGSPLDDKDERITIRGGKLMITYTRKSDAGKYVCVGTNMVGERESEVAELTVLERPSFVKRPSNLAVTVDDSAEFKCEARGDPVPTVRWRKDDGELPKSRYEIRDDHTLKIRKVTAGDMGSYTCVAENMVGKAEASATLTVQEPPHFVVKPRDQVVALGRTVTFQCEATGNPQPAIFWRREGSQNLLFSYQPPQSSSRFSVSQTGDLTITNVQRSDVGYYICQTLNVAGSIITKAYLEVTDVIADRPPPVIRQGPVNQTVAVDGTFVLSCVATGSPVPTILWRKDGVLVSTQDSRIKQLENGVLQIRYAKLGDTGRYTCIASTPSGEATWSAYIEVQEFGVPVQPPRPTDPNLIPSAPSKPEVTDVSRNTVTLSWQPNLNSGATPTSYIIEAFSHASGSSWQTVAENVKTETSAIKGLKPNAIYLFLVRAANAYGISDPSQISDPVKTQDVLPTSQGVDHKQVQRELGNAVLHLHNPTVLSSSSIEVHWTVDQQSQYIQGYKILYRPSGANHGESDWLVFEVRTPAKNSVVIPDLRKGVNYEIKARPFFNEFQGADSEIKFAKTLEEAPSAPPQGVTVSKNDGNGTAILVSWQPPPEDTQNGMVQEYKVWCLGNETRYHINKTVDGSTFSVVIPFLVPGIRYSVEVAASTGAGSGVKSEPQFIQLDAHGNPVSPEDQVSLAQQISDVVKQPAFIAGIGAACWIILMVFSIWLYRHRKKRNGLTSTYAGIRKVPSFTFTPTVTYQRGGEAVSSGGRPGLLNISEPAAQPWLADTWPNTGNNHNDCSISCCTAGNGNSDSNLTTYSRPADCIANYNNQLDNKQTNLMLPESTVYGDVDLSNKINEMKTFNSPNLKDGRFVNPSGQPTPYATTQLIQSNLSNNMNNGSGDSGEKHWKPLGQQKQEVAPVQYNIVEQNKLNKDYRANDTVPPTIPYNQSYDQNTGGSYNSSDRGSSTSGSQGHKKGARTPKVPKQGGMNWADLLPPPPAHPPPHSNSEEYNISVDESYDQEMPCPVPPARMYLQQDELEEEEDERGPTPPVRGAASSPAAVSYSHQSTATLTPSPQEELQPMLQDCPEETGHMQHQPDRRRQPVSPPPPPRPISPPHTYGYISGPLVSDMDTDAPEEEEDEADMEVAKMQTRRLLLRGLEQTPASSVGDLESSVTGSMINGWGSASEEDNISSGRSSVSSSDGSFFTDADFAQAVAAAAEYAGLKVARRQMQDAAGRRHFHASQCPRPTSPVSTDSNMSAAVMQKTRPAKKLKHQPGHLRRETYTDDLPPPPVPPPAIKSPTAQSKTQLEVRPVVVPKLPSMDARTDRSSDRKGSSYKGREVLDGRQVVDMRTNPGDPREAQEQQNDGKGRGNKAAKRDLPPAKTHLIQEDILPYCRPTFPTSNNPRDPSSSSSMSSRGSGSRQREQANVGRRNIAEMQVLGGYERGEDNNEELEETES
Sequence of UniProt O75054 (O75054 whole entry): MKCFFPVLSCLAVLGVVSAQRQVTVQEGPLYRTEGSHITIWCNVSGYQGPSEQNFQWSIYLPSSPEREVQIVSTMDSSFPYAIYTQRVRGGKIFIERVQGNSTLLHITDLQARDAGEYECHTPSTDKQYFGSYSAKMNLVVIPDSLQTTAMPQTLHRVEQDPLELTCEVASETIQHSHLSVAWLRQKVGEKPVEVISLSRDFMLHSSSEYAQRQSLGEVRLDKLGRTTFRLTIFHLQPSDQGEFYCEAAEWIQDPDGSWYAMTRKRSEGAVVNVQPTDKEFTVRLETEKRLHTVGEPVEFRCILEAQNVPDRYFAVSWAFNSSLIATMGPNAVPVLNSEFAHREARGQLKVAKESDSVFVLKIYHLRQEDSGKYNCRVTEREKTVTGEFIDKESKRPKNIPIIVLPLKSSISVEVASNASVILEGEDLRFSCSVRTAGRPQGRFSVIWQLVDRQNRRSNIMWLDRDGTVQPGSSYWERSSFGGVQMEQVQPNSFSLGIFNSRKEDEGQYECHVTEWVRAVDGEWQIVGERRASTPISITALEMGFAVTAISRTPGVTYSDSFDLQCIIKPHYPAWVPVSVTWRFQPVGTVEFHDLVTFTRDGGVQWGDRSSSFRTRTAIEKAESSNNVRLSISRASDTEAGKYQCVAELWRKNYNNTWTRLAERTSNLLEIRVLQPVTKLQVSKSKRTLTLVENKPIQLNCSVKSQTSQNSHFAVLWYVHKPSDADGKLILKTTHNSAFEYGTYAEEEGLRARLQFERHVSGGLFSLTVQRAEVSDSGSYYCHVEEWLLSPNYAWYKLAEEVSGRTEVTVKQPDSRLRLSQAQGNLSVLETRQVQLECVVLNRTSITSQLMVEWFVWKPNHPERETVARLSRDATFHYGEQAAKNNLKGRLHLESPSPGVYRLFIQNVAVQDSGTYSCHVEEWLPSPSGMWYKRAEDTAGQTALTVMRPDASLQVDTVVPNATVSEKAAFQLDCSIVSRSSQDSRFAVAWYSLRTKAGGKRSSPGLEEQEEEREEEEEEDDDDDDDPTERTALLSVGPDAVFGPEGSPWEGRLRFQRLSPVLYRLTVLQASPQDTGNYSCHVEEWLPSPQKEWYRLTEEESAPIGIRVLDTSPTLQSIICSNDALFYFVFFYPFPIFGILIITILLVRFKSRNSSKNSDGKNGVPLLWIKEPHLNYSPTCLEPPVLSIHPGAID
Sequence of UniProt P55290 (P55290 whole entry): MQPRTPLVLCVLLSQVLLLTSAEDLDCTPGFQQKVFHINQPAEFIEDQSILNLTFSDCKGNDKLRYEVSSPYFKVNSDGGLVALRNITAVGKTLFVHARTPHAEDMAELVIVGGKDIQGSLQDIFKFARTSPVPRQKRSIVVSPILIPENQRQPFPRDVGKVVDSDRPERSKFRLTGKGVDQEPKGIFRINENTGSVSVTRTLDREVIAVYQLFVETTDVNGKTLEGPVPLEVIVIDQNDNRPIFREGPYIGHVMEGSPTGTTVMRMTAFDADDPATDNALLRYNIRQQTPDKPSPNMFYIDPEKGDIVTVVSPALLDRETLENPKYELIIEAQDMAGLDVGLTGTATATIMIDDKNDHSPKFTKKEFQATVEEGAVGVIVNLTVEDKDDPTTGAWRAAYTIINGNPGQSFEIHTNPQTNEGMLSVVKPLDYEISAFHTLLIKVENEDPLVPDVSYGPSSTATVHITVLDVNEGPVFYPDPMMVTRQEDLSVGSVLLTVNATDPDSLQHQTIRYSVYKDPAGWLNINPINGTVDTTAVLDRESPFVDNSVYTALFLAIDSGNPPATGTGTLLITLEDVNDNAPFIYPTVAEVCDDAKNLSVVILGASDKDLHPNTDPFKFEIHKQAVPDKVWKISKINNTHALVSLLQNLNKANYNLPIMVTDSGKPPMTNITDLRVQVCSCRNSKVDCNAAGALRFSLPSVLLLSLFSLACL
Sequence of UniProt Q92729 (Q92729 whole entry): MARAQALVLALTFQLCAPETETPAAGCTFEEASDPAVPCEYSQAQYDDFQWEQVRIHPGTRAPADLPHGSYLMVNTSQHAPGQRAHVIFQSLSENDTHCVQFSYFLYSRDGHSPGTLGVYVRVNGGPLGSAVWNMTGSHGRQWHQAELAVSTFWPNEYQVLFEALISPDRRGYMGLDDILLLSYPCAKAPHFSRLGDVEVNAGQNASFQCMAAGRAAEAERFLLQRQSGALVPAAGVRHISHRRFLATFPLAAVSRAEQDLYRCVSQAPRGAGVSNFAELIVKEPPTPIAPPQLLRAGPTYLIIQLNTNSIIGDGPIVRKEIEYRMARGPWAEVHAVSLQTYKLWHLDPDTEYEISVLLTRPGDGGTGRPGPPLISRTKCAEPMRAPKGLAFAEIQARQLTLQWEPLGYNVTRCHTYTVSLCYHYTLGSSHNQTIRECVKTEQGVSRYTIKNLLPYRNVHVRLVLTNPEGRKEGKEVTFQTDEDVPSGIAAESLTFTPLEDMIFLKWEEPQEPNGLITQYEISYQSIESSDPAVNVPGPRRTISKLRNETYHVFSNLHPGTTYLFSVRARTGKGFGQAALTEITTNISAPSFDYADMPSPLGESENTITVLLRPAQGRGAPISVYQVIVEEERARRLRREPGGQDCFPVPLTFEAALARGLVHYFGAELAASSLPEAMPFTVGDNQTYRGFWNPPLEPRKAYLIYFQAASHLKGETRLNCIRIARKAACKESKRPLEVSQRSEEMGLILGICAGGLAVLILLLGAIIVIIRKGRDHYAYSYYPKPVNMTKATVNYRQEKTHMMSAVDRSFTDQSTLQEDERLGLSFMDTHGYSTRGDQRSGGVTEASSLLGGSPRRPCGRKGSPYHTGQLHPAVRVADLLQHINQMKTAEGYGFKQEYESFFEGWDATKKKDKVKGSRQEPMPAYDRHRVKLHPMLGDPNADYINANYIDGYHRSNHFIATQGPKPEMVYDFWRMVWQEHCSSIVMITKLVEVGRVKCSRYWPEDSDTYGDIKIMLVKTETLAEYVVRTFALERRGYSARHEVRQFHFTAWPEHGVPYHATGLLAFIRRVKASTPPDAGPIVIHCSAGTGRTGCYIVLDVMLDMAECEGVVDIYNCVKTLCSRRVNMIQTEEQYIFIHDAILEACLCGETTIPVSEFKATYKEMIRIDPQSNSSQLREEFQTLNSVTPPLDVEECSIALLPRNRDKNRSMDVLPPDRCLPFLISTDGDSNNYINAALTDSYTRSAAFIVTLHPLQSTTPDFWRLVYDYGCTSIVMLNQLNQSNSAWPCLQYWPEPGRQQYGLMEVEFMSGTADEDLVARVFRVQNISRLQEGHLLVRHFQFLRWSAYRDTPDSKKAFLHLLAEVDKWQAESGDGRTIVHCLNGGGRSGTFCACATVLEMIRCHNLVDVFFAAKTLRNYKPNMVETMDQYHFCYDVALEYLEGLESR

Lysine labeling ratio R10:1, inactive:
ROBO1 (lysine site: K237) (UniProt Q9Y6N7) 3.22
XRCC5 (lysine site: K265) (UniProt P13010) 3.42
UniProt Q15149 (lysine site: K1815) 3.79
IGSF3 (lysine site: K191) (UniProt O75054) 4.16
PPL (lysine site: K1151) (UniProt O60437) 3.53
LAMA5 (lysine site: K255) (UniProt O15230) 2.33
RPSA (lysine site: K89) (UniProt P08865) 4.12
SPTAN1 (lysine site: K1023) (UniProt Q13813) 9.87
MSLN (lysine site: K487) (UniProt Q13421) 6.18
H2AFY (lysine site: K18) (UniProt O75367) 3.07
CDH13 (lysine site: K185) (UniProt P55290) 4.74
HSPD1 (lysine site: K364) (UniProt P10809) 2.45
UniProt P02533 (lysine site: K297) 2.74

Lysine labeling ratio R10:1, active:
UniProt Q92729 (lysine site: K440) 1.22
TXNDC5 (lysine site: K429) (UniProt Q8NBS9) 0.74
SERBP1 (lysine site: K76) (UniProt Q8NC51) 1.17
FH (lysine site: K80) (UniProt P07954) 1.86
UniProt P60660 (lysine site: K26) 1.69
ROBO1 (lysine site: K224) (UniProt Q9Y6N7) 0.52
MSN (lysine site: K64) (UniProt P26038) 1.22
UniProt P55285 (lysine site: K365) 0.61
PLOD2 (lysine site: K593) (UniProt O00469) 1.21
CD109 (lysine site: K952) (UniProt Q6YHK3) 0.643

From the supplement of paper PMC11001985
